This is part of a sample that, as a whole, favours compounds with a hit. Of some 83,000 tested, about 20% had one in any assay.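 Plates (96-well) were seeded with cells, treated with compound at one concentration, and incubated for 48 hours before percent growth was determined.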 Activity calls are given as the source filed them.
test system: NCI-H23 lung; assay: NCI-60 one-dose screen, 48 h (100 = growth as untreated, 0 = no growth, -100 = all killed); details: 10 µM unless noted
Protocol: Growth inhibition of the NCI-H23 human Non-Small Cell Lung tumor cell line is measured as a screen for anti-cancer activity. Cells are grown in 96 well plates and exposed to the test compound for 48 hours. Compounds are tested at a single concentration, which is 10^-5 M for most compounds. The reported endpoint is percent growth (GI% or GIPRCNT), where numbers from 0 - 100% represent growth inhibition, and numbers from -100% - 0 represent cell death. For example, a value of 40 represents 60% growth inhibition. A value of 0 means no net growth occurred over the course of the experiment. A value of -40 indicates 40% of cells at the beginning of the experiment died by the end of the experiment. A value of -100 means all cells are dead at the end of the experiment.
NCI-60 Human Tumor Cell Lines Screen was performed using the standard one-dose NCI protocol, which is described in more detail at https://dtp.cancer.gov/discovery_development/nci-60/default.htm.
Compounds with GIPRCNT values below 10 were considered active. Activity score was based on GIPRCNT using the following formula: […]
Score is 0 for GIPRCNT values of 100 or above, 50 for GIPRCNT values of 0, and 100 for GIPRCNT values of -100.

Row | Structure (SMILES) | growth
1 | Cc1ccc(NC(=O)c2sc3nc4c(cc3c2N)C(=O)CCC4)cc1C | 32.7% (inactive)
2 | COc1ccc(/C=C2\N=C3SC=C(N)N3C2=O)cc1 | 23.6% (inactive)
3 | CCC(=O)OCc1cccc(OC)c1 | 107% (inactive)
4 | c1ccc(Sc2ncnc3ccccc23)cc1 | 70.2% (inactive)
5 | COC1=CC(=O)C(OC)=C(OC)C1=O | 90.5% (inactive)
6 | Oc1ccc2c(=S)cc(-c3ccc(Br)cc3)oc2c1O | -13.7% (active)
7 | Cc1ccc(SCN2CCN(c3cccc(Cl)c3)CC2)cc1 | 94.4% (inactive)
8 | CCN(CC)CCCC(C)NCCCNc1cccc2cccnc12 (stereo not given) | 92.8% (inactive)
9 | CS(=O)(=O)c1ccc(-c2cnc3ccc(-c4cccc(S(C)(=O)=O)c4)nn23)cc1 | 44% (inactive)
10 | CC[C@H](CO)Nc1nc(NCc2ccccc2)n2ncc(C(C)C)c2n1 | 13.3% (inactive)
11 | O=C1/C(=C/c2ccc(Cl)c(Cl)c2)CN(C(=O)CCN2CCC(=NO)CC2)C/C1=C\c1ccc(Cl)c(Cl)c1 | -73.4% (active)
12 | Cc1nc2nc(N)nc(N)c2nc1C | 91.5% (inactive)
13 | CCCCCCCCCCCCN1CCCC(C)C1 (stereo not given) | 80.3% (inactive)
14 | NC(CC(=O)O)C(=O)OCc1ccccc1 (stereo not given) | 104% (inactive)
15 | CC/C(=C(\c1ccc(O)cc1)c1ccc(OCCN(C)CCN(C)C(=O)CCCCC(=O)c2c(C)[nH]c(/C=C3\N=C(c4ccc[nH]4)C=C3OC)c2C)cc1)c1ccccc1 | 94.1% (inactive)
16 | Nc1c(C(=O)Nc2cccc3c2OCCO3)sc2nc3c(cc12)CN(Cc1ccccc1)CC3 | 85.4% (inactive)
17 | CC[C@H](Nc1nc(N)nc(C)c1C#N)c1nc2cccc(NCc3ccc(C(=O)NO)cc3)c2c(=O)n1-c1ccccc1 | -22.9% (active)
18 | O=C(CN1CCN(c2cc3c(cc2F)c(=O)c(C(=O)O)cn3C2CC2)CC1)Nc1nc(-c2ccc(Cl)cc2)cs1 | 16.5% (inactive)
19 | O=C(O)c1ccc(=O)[nH]n1 | 103% (inactive)
20 | CC[C@H](Nc1ncnc(N)c1C(N)=O)c1nc2cccc(NCc3ccc(C(=O)NO)cc3)c2c(=O)n1-c1ccccc1 | 91.7% (inactive)

Row | Structure (SMILES) | growth
21 | COc1cc(-c2nc3ccccc3s2)ccc1NC(=O)COc1ccc(Cl)cc1 | 38.3% (inactive)
22 | O=c1c2cccc3c(NC4CCCCC4)ccc(c32)c2nc3ccccc3n12 | 46% (inactive)
23 | O=C(CO[N+](=O)[O-])Nc1ccc(C(=O)/C=C/c2ccc(Cl)cc2)cc1 | 5.49% (active)
24 | CN(C)C(=O)c1cc2cnc(Nc3ccc(-c4csc5c(=O)cc(N6CCNCC6)oc45)cc3)nc2n1C1CCCC1 | 0.906% (active)
25 | CCn1cc2c(cc1=O)-c1nc3ccccc3c3ccnc(c13)C2=O | 27.6% (inactive)
26 | CC1=C(NCCN2CCCC2)C(=O)c2c(OCc3ccc(F)c(Cl)c3)cccc2C1=O | 69.8% (inactive)
27 | O=C1c2cc3c(cc2-c2c1c1cc(Cl)c(Cl)cc1c(=O)n2CCCn1ccnc1)OCO3 | -19.4% (active)
28 | CC(C)n1cc2c(N)ncnc2n1 | 103% (inactive)
29 | COc1cc(-c2cc(-c3nc4ccc(Cl)cc4[nH]3)[nH]n2)cc(OC)c1OC | 45.5% (inactive)
30 | Nc1nc(-c2ccc(F)cc2)cc(-c2cnn(-c3ccccc3)n2)n1 | 99.1% (inactive)
31 | COC1C/C(=N\O)C2OC(c3ccccc3)OCC2O1 (stereo not given) | 101% (inactive)
32 | COc1cnc2c(c1)C(=O)c1c-2n(CCCN2CCNCC2)c(=O)c2cc([N+](=O)[O-])ccc12 | -63.6% (active)
33 | C=C(CN1CCN(c2cccc(C(F)(F)F)n2)CC1)c1ccc(C(=O)Nc2ccccc2N)cc1 | 35.5% (inactive)
34 | O=C1CC(c2nc3ccccc3[nH]2)CN1C1CCCCC1 (stereo not given) | 89.8% (inactive)
35 | C=C1C(=O)O[C@H]2[C@H]1CC/C(Cn1cc(Cn3ccc4cc(Cl)ccc43)nn1)=C\CC[C@@]1(C)O[C@@H]21 | 13.1% (inactive)
36 | C=C1CC2(OC1=O)C(=O)N(CCCCCCCCCCCCN1C(=O)C3(CC(=C)C(=O)O3)c3ccccc31)c1ccccc12 (stereo not given) | 84.6% (inactive)
37 | CNc1cc2nc3cc(NC)c(C)cc3cc2cc1C | 13.3% (inactive)
38 | COc1ccc(-c2cc(-c3cccnc3)nc3sc4c(=O)n(-c5ccc(C)cc5)cnc4c23)cc1OC | 95.7% (inactive)
39 | O=C(NCc1cccc(C(F)(F)F)c1)[C@H](CCC(=O)N1CCN(C2CCCCC2)CC1)N1C(=O)[C@@H](N2C(=O)OC[C@@H]2c2ccccc2)[C@H]1/C(Cl)=C/c1ccccc1 | 68.4% (inactive)
40 | Nc1nc2c(c3ncccc13)C(c1ccc(Cl)c(Cl)c1)Cc1ncccc1-2 (stereo not given) | 32.7% (inactive)

— PubChem BioAssay (NCI)
